{"source": "PubChem BioAssay (Tox21)", "note": "Results filed as inconclusive are left out. The source made the active and inactive calls. Calls follow the shape of the dose curve; as a rule, active = well fitted cell-killing curve with a large enough effect in the repeat runs; inconclusive = weak or mixed curves; inactive = flat fitted curve, though single readings scatter.", "data": [{"experiment": "qHTS RealTime-Glo MT Cell Viability Assay in HepG2 cells - 16 hour (AID 1224885); also: nearly all actives have a fitted effect of over 50% in size", "details": "RealTime-Glo luminescence; series mostly up to 76.8 µM", "excerpt": "U.S. Tox21 Program National Center for Advancing Translational Sciences [NCATS] NIH Chemical Genomics Center [NCGC] U.S. Environmental Protection Agency [EPA] National Institutes of Environmental Health Sciences [NIEHS] National Toxicology Program [NTP] U.S. Food and Drug Administration [FDA] Tox21 Assay Overview: Measure of cell viability is critical in the cell-base assay. Analysis of cell viability is necessary for the characterization of cell responses to cytotoxic drugs and environmental stress. A RealTime-Glo MT Cell Viability Assay to monitor cell viability in real time of continues cell culture during 40 hours of compound treatment was used to screen Tox21 10K library compounds in HepG2 cells. The RealTime-Glo MT Cell Viability Assay is a nonlytic, homogeneous, bioluminescent method to measure cell viability in real time using a simple, plate-based method. The assay involves adding NanoLuc luciferase and a cell-permeant prosubstrate to cells in culture. Viable cells reduce the proprietary prosubstrate to generate a substrate for NanoLuc luciferase. This substrate diffuses from cells into the surrounding culture medium, where it is rapidly used by the NanoLuc Enzyme to produce a luminescent signal. The signal correlates with the number of viable cells, making the assay well suited for cytotoxicity studies.\nTox21 Assay Protocol Summary: The mixture of HepG2 cell suspension and reagents were dispensed at 600cells/6 ul/well in 1536-well tissue culture treated black solid bottom plates using a Multidrop dispenser. After the assay plates were incubated at a 37 C/5% CO2 incubator for 5 hours, 23 nL of compounds dissolved in DMSO, positive and negative controls was transferred to the assay plate by a pintool work station. The plates were incubated at 37 C for 40 hours. The luminescence intensity were measured at 0h, 8h, 16h, 24h, 32h and 40h time points using ViewLux plate reader during compound treatment.", "values": [{"smiles": "CCOP(=S)(OCC)Oc1cc(C)nc(C(C)C)n1", "outcome": "inactive"}, {"smiles": "COS(=O)(=O)OC", "outcome": "inactive"}, {"smiles": "O=[N+]([O-])c1ccc(Cl)cc1", "outcome": "inactive"}, {"smiles": "CC[N+](=O)[O-]", "outcome": "inactive"}, {"smiles": "CNC(=O)O/N=C/C(C)(C)SC", "outcome": "inactive"}, {"smiles": "Cc1ccc(O)c(C)c1", "outcome": "inactive"}, {"smiles": "O=C(O)C(Br)Br", "outcome": "inactive"}, {"smiles": "CCCCCCCCCCCCCCCCCC(=O)O", "outcome": "inactive"}, {"smiles": "C=CC#N", "outcome": "inactive"}, {"smiles": "Nc1ccc([As](=O)(O)O)cc1", "outcome": "inactive"}, {"smiles": "Sc1ccccc1", "outcome": "inactive"}, {"smiles": "CNC(=O)O/N=C/C(C)(C)S(C)=O", "note": "(stereo not given)", "outcome": "inactive"}, {"smiles": "COC(=O)Nc1cccc(OC(=O)Nc2cccc(C)c2)c1", "outcome": "inactive"}, {"smiles": "CC(C)c1cccc(C(C)C)c1O", "outcome": "inactive"}, {"smiles": "O=S(=O)(O)OOS(=O)(=O)O", "outcome": "inactive"}, {"smiles": "O=C/C=C/c1ccccc1", "outcome": "inactive"}, {"smiles": "COP(=S)(OC)Oc1ccc(SC)c(C)c1", "outcome": "inactive"}, {"smiles": "Clc1cnc(Oc2ccc(Oc3ncc(Cl)cc3Cl)cc2)c(Cl)c1", "outcome": "inactive"}, {"smiles": "CNC(=O)O/N=C(\\SC)C(=O)N(C)C", "outcome": "inactive"}, {"smiles": "CN(C)NC(=O)CCC(=O)O", "outcome": "inactive"}, {"smiles": "Cc1ccc(N)cc1", "outcome": "inactive"}, {"smiles": "CN(C)C(=O)Cl", "outcome": "inactive"}, {"smiles": "O=C(O)C1C(C(=O)O)C2(Cl)C(Cl)=C(Cl)C1(Cl)C2(Cl)Cl", "note": "(stereo not given)", "outcome": "inactive"}, {"smiles": "CN(C)C(=O)C(c1ccccc1)c1ccccc1", "outcome": "inactive"}, {"smiles": "Cc1cccc(C)c1NC(=O)CN1CCCC1=O", "outcome": "inactive"}, {"smiles": "O=C(O)CCCc1ccc(N(CCCl)CCCl)cc1", "outcome": "inactive"}, {"smiles": "c1ccc2c(c1)CCCC2", "outcome": "inactive"}, {"smiles": "Oc1ccc(Cl)cc1", "outcome": "inactive"}, {"smiles": "COC(C)(C)CCCC(C)C/C=C/C(C)=C/C(=O)OC(C)C", "note": "(stereo not given)", "outcome": "inactive"}, {"smiles": "C=CC(=O)OCC(CC)CCCC", "note": "(stereo not given)", "outcome": "inactive"}, {"smiles": "Oc1c(Br)cc(Br)cc1Br", "outcome": "inactive"}, {"smiles": "COc1nc(NC(C)C)nc(NC(C)C)n1", "outcome": "inactive"}, {"smiles": "CCSC(=O)N1CCCCCC1", "outcome": "inactive"}, {"smiles": "Cc1cc(Cl)ccc1OC(C)C(=O)O", "note": "(stereo not given)", "outcome": "inactive"}, {"smiles": "Cc1cccc(C)c1N", "outcome": "inactive"}, {"smiles": "COc1cc(-c2ccc(N)c(OC)c2)ccc1N", "outcome": "inactive"}, {"smiles": "CCCCC(CC)C(=O)Cl", "note": "(stereo not given)", "outcome": "inactive"}, {"smiles": "C/C=C/c1ccc2c(c1)OCO2", "outcome": "inactive"}, {"smiles": "O=C(O)Cc1ccccc1", "outcome": "inactive"}, {"smiles": "CC12CC1(C)C(=O)N(c1cc(Cl)cc(Cl)c1)C2=O", "note": "(stereo not given)", "outcome": "inactive"}]}]}
